In the library only some 13% were active in any assay of this set; here they are far more common.
HCV inhibitor – inhibitors of hepatitis C virus infection | hit rate 3.4% among 340,000 | Huh7.5.1 HCVcc-Cre infection, luciferase reporter, 44 h | AID 651820 | Potency, µM (doses to about 41.8 µM), inactives show at the highest dose activity change, negative = inhibition, most hits filed as inhibitors; active = well fitted inhibition curve with a large enough effect; inconclusive = small, poorly fitted or top-dose-only effect, or another doubt; inactive = no such curve, though single readings can be large or run the other way; also: potency is read from the fitted curve at half-maximal effect; % is scaled to controls: 0 for no effect and ±100 for the full control effect
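1,000 cells/well; 4 h culture; + compound; + HCVcc-Cre (~0.5 moi); 44 h; luciferase substrate, RT 15 min; read 15 sec.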
MARV entry inh – blocks Marburg virus binding to or entry into cells; Marburg virus pseudotyped entry inhibition, cell reporter; Potency, µM (doses to about 37.8 µM), without a hit: top-dose activity change, negative = inhibition, actives largely listed as inhibitors; hit rate 1.8% among 300,000; AID 540276; calls by dose curve; tested in HEK293 cells; also: potency is read from the fitted curve at half-maximal effect; % is scaled to controls: 0 for no effect and ±100 for the full control effect
Shiga toxin inh – blocks Shiga toxin action in Vero cells; inhibition, % at 38.7 µM; Vero cells, Shiga toxin protein synthesis inhibition reporter; hit rate 9.2% among 290,000; AID 2315; in the data active = inhibition mostly above about 28%, no sharp cut-off; inactive = mostly below about 43%; also: 0% is about no effect
Cycloheximide cs – counter-screen hit for Shiga toxin inhibitors, cycloheximide; hit rate 12% among 300,000; AID 2314; max response, %; cell reporter, cycloheximide protein synthesis inhibition counterscreen; in the data active = max response mostly above about 13%, no sharp cut-off; inactive = mostly below about 14%; also: read at 38.3 µM for the half of the compounds with a filed dose; 0% is about no effect
FMDV inh – foot and mouth disease virus antiviral activity | FMDV antiviral cell-based qHTS | Potency, µM (highest dose often 57.9 µM), for the others: top-dose activity change, negative = inhibition, usual class: inhibitors | hit rate 1.2% among 410,000; calls by dose curve; tested in HEK293T cells; also: read-out not given here; potency is read from the fitted curve at half-maximal effect; % is scaled to controls: 0 for no effect and ±100 for the full control effect; nearly all actives have a fitted effect of over 45% in size
Lassa entry inh – inhibitors of Lassa virus binding or cell entry | hit rate 1.2% among 300,000 | Potency, µM (top dose mostly 37.9 µM), inactives show top-dose activity change, negative = inhibition, actives largely listed as inhibitors | AID 540256 | Lassa virus pseudotype entry inhibition, cell reporter; calls by dose curve; tested in HEK293 cells; also: potency is read from the fitted curve at half-maximal effect; % is scaled to controls: 0 for no effect and ±100 for the full control effect; nearly all actives have a fitted effect of over 50% in size
Starred values were filed as active, the others as inactive; i = inactive; ? = inconclusive; / = not tested or not shown; [ ] = another dose, or the depositor's remark.

SMILES	HCV inhibitor	MARV entry inh	Shiga toxin inh	Cycloheximide cs	FMDV inh	Lassa entry inh
CC1=C(C(=O)OCC2CCCO2)C(c2ccccc2)NC(=O)N1 (stereo not drawn)	5.9%	?	-21.1	-4.6	/	?
COc1ccc(-c2n[nH]c(=S)n2-c2ccc3c(c2)OCCO3)cc1OC	?	12.1%	49.8*	23.5*	50.3%	0.6%
CC(C)=CCN1CCN(Cc2nc(-c3ccccc3)cs2)CC1CCO (stereo not drawn)	-16.3%	/	15.2	7.6	-13.7%	/
C=C(C)COc1ccc(-c2ncncc2-c2ccc(Br)cc2)c(O)c1	?	?	-2.9	-2.4	-28.7%	?
COc1cc(/C=N/NC(=O)c2ccoc2C)cc(OC)c1O	-11.0%	2.5%	83.4*	47.2*	35.0%	?
COc1ccc(Cl)cc1NC(=O)Cn1nc(Cc2ccncc2)c2ccccc2c1=O	/	?	/	/	-15.2%	-14.7%[46.1 µM]
COc1ccc2c(c1)[nH]c1c(=O)n(CC3CCCO3)cnc12 (stereo not drawn)	9.5%	14.1%	23.2	28.3*	57.4%	?
CC(C)Cc1nnc(NC(=O)c2ccc([N+](=O)[O-])cc2)s1	9.8%	17.5%	22.8	17.0*	23.6%	16.8%
Cc1ccc(OCc2cc(C(=O)N(CCO)Cc3cccs3)no2)cc1C	-8.3%	-9.7%	160.4*	50.8*	53.3%	?
CCCCSc1nnc(-c2ccc(C)cc2)n1C	-18.0%	24.7%	103.5*	40.0*	15.1%	?
Cc1cc(C(=O)NCC2CCCO2)sc1C (stereo not drawn)	19.5%	?	/	/	40.8%	6.7%[46.1 µM]
O=C(NCCc1ccc(Cl)cc1)c1ccc(CSCc2ccc(Cl)cc2)o1	/	/	/	/	0.0%	-18.7%[46.1 µM]
CC(=O)Nc1cccc(NC(=O)/C=C/c2ccc(S(=O)(=O)N3CCOCC3)cc2)c1	-22.2%	?	/	/	-27.7%	1.0%
CCOC(=O)C1CCN(Cc2cnc(Oc3ccc(C(C)(C)C)cc3)s2)CC1	-11.1%	3.0%	7.2	-1.9	-27.8%	9.2µM*
COc1cc(OC)nc(-n2ncc(Br)c(Br)c2=O)n1	3.98µM*	1.64µM*	-24.1	-8.5	10µM*	1.26µM*
CCOC(=O)CSc1nc(-c2ccc(OC)cc2)ns1	-1.1%	13.6%	4.0	1.1	0.0%	?
CC(Sc1nc(N2CCOCC2)nc(N2CCOCC2)n1)C(=O)Nc1ccccc1 (stereo not drawn)	-16.9%	-20.2%	-4.1	-0.7	-7.8%	-2.7%
COc1ccccc1/C=C/CN1CCC(n2nccc2NC(=O)CCc2ccccc2)CC1	3.55µM*	/	-13.7	6.9	?	/
C=CCN(C(=O)c1cccc(S(=O)(=O)N2CCN(C)CC2)c1)c1nc(-c2ccccc2)cs1	25.1µM*	?	-10.5	0.7	?	?
O=c1c2c3c(sc2nc2n1CCCCC2)CCCCC3	6.0%	2.0%	73.5*	28.3*	/	/
CC1CC1c1ccc(/C=C(\C#N)C(=O)Nc2ccccc2Cl)o1 (stereo not drawn)	-19.9%	?	30.1*	51.7*	43.9%	10.6%
COc1ccccc1C(=O)NNC(=O)c1ccc(O)cc1	/	/	/	/	6.8%	/
NCCC(=O)N1c2ccccc2Sc2ccc(Cl)cc21	?	/	-17.5	-8.6	-25.8%	/
Cc1oc(-c2ccccc2)cc1C(=O)NC(Cc1c[nH]c2ccccc12)C(=O)O (stereo not drawn)	4.5%	3.7%	15.2	6.5	9.5%	9.7%
Cc1cc(C)c2c(-c3ccc(-c4ccc(C(F)(F)F)cc4)cc3)cc(=O)oc2c1	/	/	i	15.9	/	/
SMILES	HCV inhibitor	MARV entry inh	Shiga toxin inh	Cycloheximide cs	FMDV inh	Lassa entry inh
Cc1cc(=O)n2c(nc3ccccc32)[nH]1	11.4%	?	11.6	-2.5	3.8%	22.4%
CC(=O)c1ccc(OCC(O)Cn2nnc3ccccc32)cc1 (stereo not drawn)	-7.5%	17.0%	68.9	38.7*	/	16.7%
CC1CCN(S(=O)(=O)c2ccc3nc(N4CCN(c5ccccc5)CC4)ccc3c2)CC1	17.2%	/	16.5	-6.8	-5.1%	23.4%[46.1 µM]
CN(C)c1cccc(C(=O)OCc2cc(=O)oc3cc(O)ccc23)c1	?	?	49.4	16.5*	4.8%	?
COc1ccc(C(=O)Nc2nccs2)cc1[N+](=O)[O-]	-6.9%	16.6%	-2.8	27.3*	58.0%	2.8%
CC(C)c1ccc(OCC(=O)N2CCN(c3ccccn3)CC2)c(Br)c1	/	-3.7%	-9.3	9.7	7.4%	-0.6%
CCOc1ccc2nc(NS(=O)(=O)Cc3ccccc3)sc2c1	8.6%	?	10.3	20.5*	72.8%	-4.7%
COc1ccc2c(Cl)c(-c3nnc(SCC(=O)c4ccccc4)n3C)sc2c1	11.2µM*	?	-2.8	-1.5	-13.6%	?
Nn1c(-c2ccc(F)cc2)nc2ccccc2c1=O	8.2%	/	8.6	10.1	-2.5%	/
COc1cccc(/C=N/n2c(SC)nnc2-c2ccccc2)c1OC	-4.9%	?	-15.4	-2.1	?	11.2µM*
Cc1c2cnn(CC(=O)NCCN3CCOCC3)c(=O)c2c(C)n1Cc1ccccc1	6.2%	/	-1.5	-4.7	-7.8%	/
COc1ccc(-c2nn(-c3ccccc3)cc2C(=O)N2c3ccc(C)cc3C3CN(C)CCC32)cc1 (stereo not drawn)	-24.9%	?	-4.6	-0.3	-2.8%	11.2µM*
Cc1ccccc1SCC(=O)NNC(=O)c1ccncc1	1.6%	/	/	/	2.0%	/
O=C(Nc1ccccc1)C12CC3CC(C1)CC(n1cnc([N+](=O)[O-])n1)(C3)C2	19.9%	-9.7%	-9.3	-5.2	-1.6%	6.2%
COc1ccccc1/C=C1\SC(=S)N(CCC(=O)NCCCn2ccnc2)C1=O	?	/	-0.9	-2.9	-6.6%	/
COc1cccc(-c2nn(-c3ccccc3)cc2C(=O)OCC(=O)Nc2ncc(Cl)cc2Cl)c1	?	-25.2%	-14.9	-0.5	-18.5%	-9.4%
Cc1ccc(O)c(NC(=O)c2noc3c2CCc2ccccc2-3)c1	?	?	87.4*	42.6*	40.9%	10.0%[46.1 µM]
COc1cccc(NC(=O)CCc2nc(-c3ccccc3F)no2)c1	?	5.1%	13.1	16.8*	0.0%	16.2%
c1ccc(-c2ccc(SCc3cccnc3)nn2)nc1	-5.4%	-15.7%[46.1 µM]	136.7*	27.5*	27.7%	11.0%
C1=Nc2ccccc2CN1c1ccccc1	4.8%	4.9%	92.8*	65.5*	0.0%	-2.3%
N#Cc1ccc(OCC(=O)OCCCOC(=O)COc2ccc(C#N)cc2)cc1	/	21.8%	0.6	4.1	-10.2%	1.5%
COC(=O)CCn1nnc(-c2ccc(C)cc2)n1	?	25.4%	59.7*	31.8*	48.6%	-0.1%
O=C(C[C@H]1C=C[C@H](NC(=O)c2ccccn2)[C@@H](CO)O1)NCc1cc(F)cc(F)c1	/	/	/	/	-15.8%	/

Screens (PubChem BioAssay)
